This is a sample that favours compounds with a hit; in the whole collection about 1.9% have one here.
EP2_antag = inhibitors of human EP2 prostaglandin E2 receptor. actives 0.52% (n = 260,000). inhibition, % at 25 µM. C6 glioma cells expressing human EP2, cAMP TR-FRET; cells stimulated with saturating PGE2. P43116;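 active means percent inhibition above 40 after rounding to a whole number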;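 further: rat C6 glioma host cells with rolipram phosphodiesterase inhibitor present; the protocol text gives 20 µM as final concentration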
Target sequence (P43116 whole entry, looked up): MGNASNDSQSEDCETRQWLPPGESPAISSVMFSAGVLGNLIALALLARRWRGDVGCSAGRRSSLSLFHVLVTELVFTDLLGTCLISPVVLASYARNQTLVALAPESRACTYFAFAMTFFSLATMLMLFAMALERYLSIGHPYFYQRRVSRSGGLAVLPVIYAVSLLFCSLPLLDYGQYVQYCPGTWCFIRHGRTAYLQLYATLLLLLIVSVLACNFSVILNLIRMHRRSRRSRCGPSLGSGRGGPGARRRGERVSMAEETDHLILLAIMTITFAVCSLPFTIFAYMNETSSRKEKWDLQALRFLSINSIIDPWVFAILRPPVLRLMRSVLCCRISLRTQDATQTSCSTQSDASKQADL
Efa_HMGR_inh = blocks class II HMG-CoA reductase of Enterococcus faecalis; purified E. faecalis HMGR, NADPH absorbance 340 nm kinetic; inhibition, % at 10 µM; actives 0.41% (n = 190,000); AID 1066;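 active means inhibition above a set limit, the median over all tested compounds plus 3 SD, cut at about 9.5% in these data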;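 further: enzyme runs in reverse so mevalonate oxidation gives rising NADPH absorbance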
Furin_inh = inhibitors of human furin; P09958; purified furin, fluorogenic substrate cleavage; inhibition, % at 20 µM or 30 µM; actives 0.061% (n = 220,000); in the data active means inhibition above about 25%
EP2_modulator = modulates human prostaglandin E2 receptor EP2 signaling; EP2-expressing cells, cAMP HTRF FRET, PGE2 co-stimulation; induction, % at 25 µM; P43116; actives 0.83% (n = 260,000);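 active means compounds whose cAMP rise, as percent of the full-agonist control response, exceeds 60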;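 further: rat C6 glioma line stably carrying human EP2 under a CMV promoter; the protocol text gives 20 µM as final concentration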
m-calpain_inh = calpain II (pig) inhibition. purified calpain II, fluorogenic peptide substrate, 30 min. inhibition, % at 16 µM. actives 0.37% (n = 220,000);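 active means inhibition above about 50%, limit read from the data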
EP2_cAMP_induct = EP2 receptor cAMP induction, counter-screens negative. shares compounds with EP2_modulator. calls only at 20 µM (by protocol). actives 47% (n = 1,300). C6 glioma EP2 cells, cAMP HTRF induction; plus low (about EC15) PGE2 agonist;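 active means cAMP induction above 50% in the main assay while under 30% in all four parallel counter assays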;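 further: rat C6 glioma cells stably expressing human EP2 receptor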
Numbers stand for hits; – = inactive; · = no result shown; + = active, no number.

SMILES EP2_antag Efa_HMGR_inh Furin_inh EP2_modulator m-calpain_inh EP2_cAMP_induct
COc1cc(S(=O)(=O)N(CCc2ccc(F)cc2)Cc2ccco2)ccc1-n1cnnn1 – · · – · ·
COC(=O)c1ccc(C(=O)Nc2nc3ccc(C(=O)OC)cc3s2)cc1 – · · – · ·
CCCc1cc(-c2nc(N)ncc2-c2csc(C)n2)c(O)cc1OC – – – – – ·
Cc1ccc(NC2=C(C(=O)c3ccccc3)N(C)S(=O)(=O)c3ccccc32)cc1 – – – 65.7 – –
CC(C)Cn1c(N)c(C(=O)COC(=O)c2c(F)cccc2F)c(=O)n(C)c1=O – – – – – ·
O=C(c1ccccc1)c1cnc2ccc(Cl)cc2c1N1CCOCC1 – – – – – ·
O=c1c2c(n3cnnc3n1C1CCCCC1)-c1ccccc1CC21CCCCC1 – – – 68 – +
Cn1c(=O)n(CCc2ccccc2)c(=O)c2c1nc1n2CCCN1Cc1ccccc1 – – – – – ·
O=C(Nc1nc(-c2ccc(S(=O)(=O)N3CCOCC3)cc2)cs1)c1ccccc1 · – – – – ·
COc1ccc(-n2c(-c3ccccc3)nnc2-c2ccc(Cl)cc2)cc1 – – – 69 – +
COc1ccc(OC)c(CN2CCc3c(nc(N4CCCCC4)[nH]c3=O)C2)c1 · · · – · ·

Assay outcomes from PubChem.
